# Screening results deposited in PubChem by National Center for Advancing Translational Sciences (NCATS).
# Shown are actives, neighbours in structure and some others; about 21% of the full set was active somewhere.
# Shiga inhibitor – A qHTS for Small Molecule Inhibitors of Shiga Toxin; actives 9.2% (n = 290,000); Vero cells, Shiga toxin protein synthesis inhibition reporter; inhibition, % at 38.7 µM; AID 2315, 2010; in the data active = inhibition mostly above about 28%, no sharp cut-off; inactive = mostly below about 43%; note: 0% is about no effect
# Pf growth 96h – Primary qHTS for delayed death inhibitors of the malarial parasite plastid, 96 hour incubation. actives 6.9% (n = 320,000). Potency, µM (titrated, usually from 28.7 µM), without a hit: top-dose activity change, negative = inhibition, hits mostly inhibitors. P. falciparum luciferase reporter growth, 96 h; active = well fitted inhibition curve with a large enough effect; inconclusive = small, poorly fitted or top-dose-only effect, or another doubt; inactive = no such curve, though single readings can be large or run the other way; note: potency is the fitted concentration of half-maximal effect; % is set by controls: 0 for no effect and ±100 for the full control effect
#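 Parasite growth measured via integrated firefly luciferase reporter in P. falciparum. Infected erythrocytes at 2% hematocrit, 0.05% parasitemia final were treated 96 hours at 37 C under 5% CO2, and luminescence was read.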
# SARS PLpro yeast – qHTS of Yeast-based Assay for SARS-CoV PLP | S. cerevisiae expressing SARS-CoV PLpro, growth rescue | Potency, µM (titrated, usually from 32.9 µM), without a hit: at the top dose activity, positive = growth rescue, hits mostly activators | actives 0.19% (n = 330,000) | AID 485353, 2010; note: potency is the fitted concentration of half-maximal effect; 0% is about no effect; nearly all actives have a fitted effect of over 55% in size
# NS1 function inh – qHTS Assay for Inhibitors of Influenza NS1 Protein Function. Potency, µM (doses to about 46.1 µM), inactives show top-dose activity, positive = more growth. AID 2326, 2010. actives 0.4% (n = 270,000); note: potency is the fitted concentration of half-maximal effect; actives are rising curves; nearly all actives have a fitted effect of over 50% in size
#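 S. cerevisiae expressing influenza A NS1, grown in glucose, washed, then diluted 1:100 into pH 6.0 -URA galactose medium with 23 nl compound. Growth recovery read as OD600; NS1-free strain serves as control.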
# Pf growth 48h – Primary qHTS for delayed death inhibitors of the malarial parasite plastid, 48 hour incubation; P. falciparum luciferase growth in erythrocytes, 48 h; Potency, µM (titrated, usually from 28.7 µM), for inactives: at the top dose activity change, negative = inhibition, most hits filed as inhibitors; actives 5.9% (n = 310,000); active = well fitted inhibition curve with a large enough effect; inconclusive = small, poorly fitted or top-dose-only effect, or another doubt; inactive = no such curve, though single readings can be large or run the other way; note: potency is the fitted concentration of half-maximal effect; % is set by controls: 0 for no effect and ±100 for the full control effect
#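 In quantitative HTS format, infected erythrocytes bearing luciferase-reporter parasites were treated for a single generation at 37 C. Luminescence after adding detection reagent served as the growth measure.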
# CHX counter – Cycloheximide Counterscreen for Small Molecule Inhibitors of Shiga Toxin; AID 2314, 2010; cell reporter, cycloheximide protein synthesis inhibition counterscreen; actives 12% (n = 300,000); max response, %; in the data active = max response mostly above about 13%, no sharp cut-off; inactive = mostly below about 14%; note: read at 38.3 µM for the half of the compounds with a filed dose; 0% is about no effect
# * = called active by the depositor; i = inactive; u = inconclusive; x = no result shown; + = active, no number; [ ] = dose if it differs, or a comment. Unless noted, calls come from the whole dose curve.
SMILES,Shiga inhibitor,Pf growth 96h,SARS PLpro yeast,NS1 function inh,Pf growth 48h,CHX counter
Cc1cc(C)c2nc3sc(C(=O)N4CCOCC4)c(N)c3cc2c1,101*,i,-1%,3%,248%,29*
CC(=O)c1cccc(N(C(=O)CNC(=O)c2ccco2)C(C(=O)NC2CCCC2)c2ccco2)c1 (configuration not stated),-5,15%,6%,-8%,-11%,-2
C=CCOC(=O)c1sc(NC(=O)c2ccc(OC)cc2)nc1C,37,40%,0%,1%,10%,16*
CCC(C)c1ccc2oc(-c3ccc(NC(=O)c4ncn[nH]4)cc3)nc2c1 (configuration not stated),41*,x,-7%,-7%,u,8
CCC1CCCCN1CCCNC(=O)Cn1nc(-c2ccc(C)cc2)ccc1=O (configuration not stated),-9,9%,3%,2%,-7%,-1
COc1ccc2c(c1)Cc1sc(NC(=O)c3cccnc3)nc1-2,13,-1%,0%,21%,u,6
Cc1ccccc1OCC(=O)Nc1ccccc1C(=O)N1CCCCC1,-4,10µM*,8%,-4%,6%,16
Nc1nc(Cl)cc(Nc2ccccc2Cl)n1,18,62%,4%,7%,20%,12*
O=C(O)CSc1ccc(N=C=S)cc1,x,x,x,0%,x,x
CCc1nnc(NC(=O)CCN2C(=O)C3CCCCC3C2=O)s1 (configuration not stated),14,1%,4%,18%,6%,-3
Cc1cc(C)nc(NC(=O)CSc2nc3cc(Cl)ccc3s2)n1,19,x,-2%,-9%,35%,13
Brc1ccc2[nH]c3c(N4CCc5ccccc5C4)ncnc3c2c1,72*,x,4%,-12%,1.7µM*,49*
Clc1ccc2[nH]c3c(c2c1)CCc1cn[nH]c1-3,70*,64%,-51%,-72%,0%,29*
O=C(CNCc1cccs1)Nc1ccc(OC(F)(F)F)cc1,82*,10µM*,-2%,0%,22%,20*
COc1ccc(/C=C/C(=O)c2ccncc2)c2ccccc12,2,22%,-23%,-11%,3%,7
CCSc1nnc(NC(=O)CSc2nc3c(c(=O)n2C)SC(C)C3)s1 (configuration not stated),-8,0%,2%,3%,12µM*,0
COC(=O)Cc1csc(Nc2ccc(F)c(Cl)c2)n1,30,24%,-33%,x,15%,21*
CCOC(=O)C1CCN(C(=O)COC(=O)CSc2ccc(C(N)=O)cc2[N+](=O)[O-])CC1,9,43%,8%,5%,29%,-3
Cc1ccc(NC(=O)N2CCCCCC2)cc1,84*,u,-3%,5%,84%,36*
O=[N+]([O-])c1ccc(/C=C/c2ccncc2)cc1,68*,u,-2%,5%,37%,30*
C/C(=N\NC(=S)NCc1ccccc1)c1ccccc1,+,-3%,-29%,-25%,21%,28*
CC(=O)NC(Cc1ccc(F)cc1)C(=O)NC1CCN(C(=O)Nc2ccc(F)cc2)CC1 (configuration not stated),-7,-3%,2%,-3%,-8%,-2
CCCOCn1cc(F)c(=O)[nH]c1=O,-9,5.2µM*,-3%,0%,u,4
Cc1ccc(C)c(C(C)NC(=S)NCc2ccc(F)cc2)c1 (configuration not stated),9,33%,13%,-8%,3.3µM*,7
Nc1nonc1-n1nnc(C(=O)N/N=C/c2ccccc2Cl)c1-c1ccccc1,-6,64%,-1%,4%,8%,-5
SMILES,Shiga inhibitor,Pf growth 96h,SARS PLpro yeast,NS1 function inh,Pf growth 48h,CHX counter
O=C(c1ccc2nc(N3CCCCC3)sc2c1)N1CCN(Cc2ccc3c(c2)OCO3)CC1,+,22%,3%,-65%,4.1µM*,30*
Cc1ccc(CN2C(=O)C(CC(C)C)Nc3ncnc(N4CCN(c5ccccn5)CC4)c32)cc1 (configuration not stated),x,u,3%,x,9.3µM*,x
COc1ccc2c(c1)[nH]c1c(=O)n(/N=C/c3ccc(OC)c(COc4ccccn4)c3)cnc12,67*,14%,8%,-10%,25%,6
CCn1cc(C(=O)NCc2ccccc2F)c(=O)c2ccc(C)nc21,-5,u,-3%,0%,1%,7
N=C(N)Sc1nc(N2CCCCC2)nc(N2CCCCC2)n1,-6,9%,0%,0%,27%,0
O=C(Cc1cccs1)Nc1nc(-c2ccc(F)cc2F)cs1,53,u,-17%,-20%,x,12
O=C(Nc1ccccc1N1CCOCC1)c1cc2c(s1)CCCCC2,53*,35%,-13%,x,14%,40*
O=C(O)c1cc([N+](=O)[O-])ccc1C(=O)Nc1cccc([N+](=O)[O-])c1,-5,9%,-2%,13%,9%,1
Cc1nn(-c2ccccc2)c(C)c1NC(=O)COC(=O)/C=C/c1ccccc1,x,13%,1%,x,0%,x
COc1cccc(CCN2C(=O)C(=O)N([C@@H](CNCc3ccccc3)Cc3ccccc3F)C[C@@H]2C(C)(C)C)c1,-6,44%,2%,3%,26%,-2
CCOC(=O)c1c(NC(=O)c2cc(C)oc2C)sc(C(=O)Nc2ccc(Cl)cc2)c1C,40,u,1%,14%,u,24*
CN(CC1CCOCC1)C(=O)CC1C(=O)NCCN1Cc1ccc(-c2ccccc2)cc1 (configuration not stated),-17,u,-1%,-4%,-10%,-2
O=C(c1cc2cc(F)ccc2[nH]1)N1CCCC(Nc2ccc(F)cc2)C1 (configuration not stated),9,u,0%,-27%,40%,9
O=C(COc1cccnc1[N+](=O)[O-])Nc1cccc(S(=O)(=O)N2CCCCC2)c1,-8,3%,15%,-1%,13%,1
CN(C)CC(O)COc1cccc(OCC(O)CN(C)C)c1 (configuration not stated),-4,u,3%,7%,u,-5
COc1ccc(C(=O)NCc2nnc(SCC(=O)NC3CCCCC3)o2)cc1,6,-23%,-1%,5%,8%,-9
COc1cc(CC(=O)N(C)CC(=O)Nc2cc(C)ccc2C)cc(OC)c1OC,-6,-16%,-9%,-13%,2%,-3
